# Sampled rows, rich in hits. Any-hit rate of the full collection: about 5.4%.
# Vaccinia mCherry = inhibitors of vaccinia virus infection (mCherry reporter signal). Vaccinia virus mCherry reporter infection, fluorescence. Potency, µM (series often up to 36.5 µM), for inactives: at the highest dose activity change, negative = inhibition, actives largely listed as inhibitors. 310,000 tested, 0.63% active; calls by dose curve; tested in A549 cells; further: nearly all actives have a fitted effect of over 35% in size
# VACV Venus inh = vaccinia inhibition (Venus reporter); Vaccinia virus Venus reporter expression, fluorescence; Potency, µM (doses to about 36.5 µM), for inactives: top-dose activity change, negative = inhibition, usual class: inhibitors; AID 720580; 330,000 tested, 0.46% active; calls by dose curve; tested in A549 cells; further: nearly all actives have a fitted effect of over 30% in size
# Marburg entry inh = Marburg virus entry inhibition | Potency, µM (series often up to 37.8 µM), inactives show at the highest dose activity change, negative = inhibition, usual class: inhibitors | Marburg virus pseudotyped entry inhibition, cell reporter | 300,000 tested, 1.8% active | AID 540276; calls by dose curve; tested in HEK293 cells
# FMDV inh = antivirals against foot and mouth disease virus; AID 1159524; FMDV antiviral cell-based qHTS; 410,000 tested, 1.2% active; Potency, µM (doses to about 57.9 µM), inactives show at the highest dose activity change, negative = inhibition, hits mostly inhibitors; calls by dose curve; tested in HEK293T cells; further: read-out not given here; nearly all actives have a fitted effect of over 45% in size
# Sm TGR inh = S. mansoni TGR enzyme inhibition; Q962Y6; purified TGR, DTNB reduction, TNB absorbance 405 nm; Potency, µM (top dose mostly 114 µM), inactives show at the top dose activity change, negative = inhibition, most hits filed as inhibitors; 360,000 tested, 3% active; AID 485364; active means well fitted inhibition curve with a large enough effect; inconclusive means small, poorly fitted or top-dose-only effect; inactive means no such curve, though single readings can be large or run the other way; further: nearly all actives have a fitted effect of over 60% in size
#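 First, TGR (20 nM dispensed) and NADPH were mixed with compound. Second, a 15 min room-temperature incubation followed. Third, further NADPH and then DTNB were added to start the reaction. Finally, TNB absorbance was monitored kinetically.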
# Lassa entry inh = inhibitors of Lassa virus binding or cell entry. Lassa virus pseudotype entry inhibition, cell reporter. Potency, µM (series often up to 37.9 µM), inactives show at the top dose activity change, negative = inhibition, usual class: inhibitors. 300,000 tested, 1.2% active. AID 540256; calls by dose curve; tested in HEK293 cells; further: nearly all actives have a fitted effect of over 50% in size
# * hit, by the source's call; i = inactive; ? = inconclusive; . = not tested or not shown; [ ] = another dose, or the depositor's remark. On the % scale 0 is the no-effect control and ±100 the full control effect; potency means the concentration at half of the fitted maximal effect.
SMILES,Vaccinia mCherry,VACV Venus inh,Marburg entry inh,FMDV inh,Sm TGR inh,Lassa entry inh
Cc1ccccc1NC(=O)Cn1c(=O)n(CCC(=O)NCc2ccc3c(c2)OCO3)c(=O)c2sccc21,-7%,-10%,26%[46.1 µM],19%,7%,-3%[46.1 µM]
C(=N\Nc1ncnc2sc3c(c12)CCC3)/c1ccncc1,11µM*,10µM*,?,?,11%,-3%
CCCOc1ccc(Cl)cc1/C=C1/C(=O)ON=C1C,-12%,1%,-15%[46.1 µM],?,14µM*,-4%[46.1 µM]
CC(C)c1cc(-c2nc(-c3ccc(Cl)cc3)no2)n[nH]1,-15%,-21%,.,-16%,-2%,?
O=C(NC1CCC(n2cc(C(=O)NC3CC3)nn2)CC1)C(=O)c1ccccc1 (stereo not drawn),-12%,-8%,.,-11%,.,.
CCOC(=O)c1ccc(N2C(=O)c3n[nH]c(C)c3C2c2ccccc2)cc1 (stereo not drawn),.,.,?,-7%,6%,-20%
COc1cc(OC)c(/C=C/c2nccc3ccccc23)c(OC)c1,-26%,-21%,.,.,.,.
CCc1ccc(-c2nc(CS(=O)CC(=O)NCc3ccco3)c(C)o2)cc1 (stereo not drawn),i[7.34 µM],0%[7.34 µM],.,6%,40µM*,.
CCOC(=O)C1CCN(Cc2ccccn2)CC1,.,.,.,.,-9%,.
COCCn1nnnc1C(c1ccccc1)N1CCN(C)CC1 (stereo not drawn),.,-7%,4%,-1%,6%,0%
O=C(Nc1ccc(Oc2cccnc2)cc1)C1CCN(Cc2cc(Cl)ccc2O)CC1,.,.,.,7.9µM*,-14%,.
Nc1ccc(N)c(C(=O)O)c1,.,.,.,-24%,18µM*,.
O=C(CSc1ccc(-c2cccnc2)nn1)Nc1ccccc1F,-5%,-16%,8%,-21%,-26%,-12%
O=C(CSCC(=O)Nc1ccccc1)N/N=C/c1c(O)ccc2ccccc12,.,.,?,30%,-13%,26µM*
O=C(NCc1ccco1)c1ccc(-c2ccc(Cl)cc2)o1,.,.,.,23%,-9%,.
CCOc1cc(CNCCc2ccc(S(N)(=O)=O)cc2)ccc1OCc1ccccc1,.,.,6.5µM*,?,0%,?
COc1ccc(S(=O)(=O)Nc2ccccc2C(=O)Nc2nc(-c3ccc(F)cc3)cs2)cc1OC,?,?,?,-16%,-1%,11µM*
O=C(CN1CCCN(S(=O)(=O)c2ccc(F)cc2)CC1)Nc1c(Cl)cccc1Cl,-10%,-15%,-34%[46.1 µM],-29%,-28%,5%[46.1 µM]
Cc1ccc(C(=O)Nc2cccc(-c3nc(CNC(=O)C4(C)CC4)c(C)o3)c2)s1,-13%,-15%,.,28%,.,.
CCN(CC)S(=O)(=O)c1ccc(-c2nnc(SCC(=O)N3c4ccccc4CC3C)n2CC)cc1 (stereo not drawn),-19%,-11%,?,20µM*,-4%,?
C/C(=N\NS(=O)(=O)c1ccc(Cl)c([N+](=O)[O-])c1)c1ccc(C)o1,.,.,-14%,2%,6.3µM*,-3%
Cc1cccc(N2CCN(C(=O)c3cccc(-n4c(C)nc5cccnc54)c3)CC2)c1C,i,-29%,.,?,-5%,-13%[46.1 µM]
COCc1c(C(=O)NC2CCCCC2)cnn1-c1nccc(-c2cc(C)sc2C)n1,-2%,-1%,.,-17%,.,.
Cc1cc(C)c(NC(=O)c2ccc3c(c2)NC(=O)C(C)S3)c(C)c1 (stereo not drawn),.,.,.,?,-7%,.
Nc1cc(OC(=O)c2ccc(F)cc2)nn1S(=O)(=O)c1ccc(F)cc1,-24%,-17%,-7%[46.1 µM],-6%,-27%,2µM*
CCCCCC1=CC2=C(C(=O)OC)C(c3ccccc3)NC(=O)N2CC1 (stereo not drawn),.,.,1%[14.2 µM],.,.,.
CCCOc1ccc(C2C(C(=O)c3ccc(C)o3)=C(O)C(=O)N2CCN2CCOCC2)cc1OC (stereo not drawn),.,.,?,17%,40µM*,17%
